This is one part of a sample in which hits are shown more often than they occur.
mHTT CaM bind: disrupts binding of mutant huntingtin to calmodulin | P42858 | AlphaScreen His-mHTT/GST-CaM binding, luminescence | inhibition, % at 15 µM | 190,000 tested, 3.6% active;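 note: 0% = both proteins with DMSO and 100% = one protein alone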
Pf apPOL block: Pf-apPOL DNA polymerase inhibition; Recombinant Pf-apPOL, molecular beacon fluorescence, 1.5 h; inhibition, % at 10 µM; 210,000 tested, 0.25% active; AID 1794808
The depositor's hits bear a star; / = not tested or not shown; ! = not confirmed by another sample. Cut-off read from the data, not from the text of the source: active = inhibition above about 50%; inactive = the rest.

SMILES | mHTT CaM bind | Pf apPOL block
O=C(c1ccc(F)cc1)N1CCCC(c2ccnc(-c3ccccc3)n2)C1 (stereo not drawn) | 18 | -2
COc1ccc(Nc2nc(N)nc(CN3CCN(c4ccccc4)CC3)n2)cc1 | 54* | -4
Cc1ccc(CN2C(=O)C(=O)c3cc(Br)ccc32)cc1 | 51* | 0
CC1(C)CC(=O)C2=C(C1)Nc1ccccc1NC2c1ccc(-c2ccc([N+](=O)[O-])cc2Cl)o1 (stereo not drawn) | 50 | -3
COc1ccc(CN2CCN(C(=O)c3sccc3C)CC2)cn1 | 6 | -3
CC1=NN(C(=O)Cc2ccccc2)C(O)(c2ccc(Br)cc2)C1 (stereo not drawn) | 16 | -1
COc1ccc(NC(=O)c2cc3c(n2C)CCN(Cc2ccc(C)cc2)C3)cc1OC | 50* | -2
Cc1ccccc1NC(=O)N(C)Cc1ccsc1 | -4 | 0
Cc1ccc(C2=N/C(=C/c3ccccc3[N+](=O)[O-])C(=O)O2)cc1 | 5 | 4
Cc1c(-c2ccc(C3NC(C(=O)O)CS3)o2)cccc1[N+](=O)[O-] (stereo not drawn) | 52* | -3
Cc1cc(OCc2nc(C(=O)NC(C)C)cs2)ccc1Cl | 66* | -10
CC(=O)N(C1=C(N2CCOCC2)C(=O)c2ccccc2C1=O)c1ccccc1 | 20 | 0
COc1ccc(-c2cc3nc4c(c(=O)n3[nH]2)CN(C(=O)c2n[nH]c3ccccc23)CC4)cc1 | 28 | 17
CCOc1ccc(/C=C2\N=C(c3cc([N+](=O)[O-])cc([N+](=O)[O-])c3)OC2=O)cc1 | 56* | 0
Cc1ccc(C(=O)NCc2ccc(Cl)cc2)c(Cl)c1 | 0 | -5
COCCN1C(=O)Cc2ccccc2C1C(=O)NCc1ccc(SC)cc1 (stereo not drawn) | -8 | -4
COc1ccc(C2CC(c3cccc(C)c3)=NN2C(=O)CN2CCOCC2)cc1 (stereo not drawn) | 66* | -3
CCc1ccc(CN2CCC(C(=O)NCc3ccco3)CC2)cc1 | 8 | 1
CC(C)N1CCN(C(=O)C2CC(=O)N(c3ccc4c(c3)CCN4C(=O)C3CC3)C2)CC1 (stereo not drawn) | 4 | 2
COc1cccc(C2C=C(c3ccc(Cl)cc3)Nc3ncnn32)c1OC (stereo not drawn) | 58* | -5
COc1ccc(OC)c(NC(=O)c2c(NCc3cccnc3)sc3c2CCC3)c1 | 81* | -14
O=C(O)COc1ccccc1C1OC2CCCCC2C2=CCCCC21 (stereo not drawn) | 50* | -6
O=c1oc2ccccc2cc1-c1cccc(N=Cc2ccccc2O)c1 | 6 | -3
O=C(Nc1ccccc1Cl)O[C@@H]1CC[C@@]23CCCN2C(=O)CCC[C@H]3C1 | 0 | -5
CCOC(=O)CNC(=O)N1CCc2c(c(COCc3cccc(F)c3)nn2C)C1 | -4 | -6
SMILES | mHTT CaM bind | Pf apPOL block
O=C(c1ccc(F)cc1F)N1CCC(N2CCN(Cc3cc(F)cc(F)c3)C2=O)CC1 | 26 | -2
CCN1C(=O)/C(=C2\C=Cc3ccccc3N2CC)SC1=Nc1ccc(N2CCOCC2)cc1 | 0 | -3
Cc1ccc(C2=NC3(CCN(C)CC3)NC(c3cc(Br)ccc3O)C2)cc1 (stereo not drawn) | 26 | -3
O=C(NCc1csc(C2CCN(C(=O)Cc3ccc(Cl)cc3)CC2)n1)C1CC1 | 13 | 0
CC(C)c1ccc(OCC(O)CN2CCN(c3ccc(F)cc3)CC2)cc1 (stereo not drawn) | 39 | -4
O=C(O)CN1C(=O)/C(=C2/SC(N3CCOCC3)=NC2=O)c2cc(Br)ccc21 | 0 | 2
O=C(Nc1c[nH]c2ccccc12)N1CCN(c2cccc(C(F)(F)F)c2)CC1 | 59* | -5
c1ccc(CN2CCc3nc(N4CCCC4)ncc3C2)cc1 | 48 | 6
CCCNC(=O)C1CC(=O)N(c2ccc3c(c2)CCN3C(=O)C2CC2)C1 (stereo not drawn) | 1 | -2
CCOc1cc(/C=C(\C#N)c2nn(-c3ccccc3)c(N)c2C#N)cc(Br)c1OC | 56* | -2
CC(C)n1cnc2ccc(-c3noc(Cc4c[nH]c5ccccc45)n3)cc21 | 100* | -4
CC(C)c1nc2c(NC(=O)c3ccsc3)cccn2n1 | -1 | 1
CC1(C)CC(=O)C2=C(C1)Nc1nc(-c3ccc(O)cc3)nn1C2c1ccccc1 (stereo not drawn) | -9 | 0
N=C1S/C(=C\c2ccc(-c3ccc4c(c3)COC4=O)o2)C(=O)N1c1nccs1 | 41 | -7
Cc1cc(C2C(C#N)=C(N)N(c3cccc(C(F)(F)F)c3)C3=C2C(=O)CCC3)c(C)s1 (stereo not drawn) | 61* | -2
Cc1ccc([N+](=O)[O-])cc1NC(=O)C(Cc1c[nH]c2ccccc12)NC(=O)Oc1ccccc1 (stereo not drawn) | -2 | 1
O=c1c2cnn(Cc3ccccc3F)c2ncn1Cc1ccccn1 | -1 | -7
Cc1ccnc(NS(=O)(=O)c2ccc(Cl)cc2)c1 | -1 | 0
COC(=O)Oc1c(Br)cc2oc(=O)sc2c1[N+](=O)[O-] | 86* | 0
CCc1ccccc1NC(=O)c1ccc2[nH]c3c(c2c1)CN(C(C)=O)CC3 | 22 | -1
CCNC(=O)c1nc(-c2ccc(C)cc2)n2c1CCCCC2 | 7 | -16
O=C(Cn1[nH]c2c(cnc3ccc(F)cc32)c1=O)Nc1ccc(F)cc1 | 4 | -1
COc1cc(OC)c(CNc2ccc3c(c2)OCO3)cc1Br | 100* | -7
COc1ccc(C2=NN3C(C2)c2cc(Br)ccc2OC32C(=O)Nc3ccccc32)cc1 (stereo not drawn) | 100* | -3
COc1ccc(C2/C=C\CN(C(=O)c3ccc(C)cc3)[C@@H](Cc3ccccc3)C(=O)N2Cc2ccc(F)cc2)cc1 (stereo partly drawn) | 16 | -4
SMILES | mHTT CaM bind | Pf apPOL block
COCc1noc(C2CCCCN2C(=O)c2nccc3ccccc23)n1 (stereo not drawn) | 1 | 2
CCCCN1C(=O)C(C)(C(=O)Nc2ccc(C)cc2C)Oc2cccnc21 (stereo not drawn) | -9 | 0
CC(=O)N1N=C(c2ccccc2)CC1c1ccc(N(C)C)cc1 (stereo not drawn) | 19 | -7
O=C(C1CCCCC1)N1C[C@@H](O)[C@H](n2cc(-c3ccc(F)cc3)nn2)C[C@@H]1c1ccccc1 | 9 | -2
CCOc1ccccc1N1C(=O)C2C3c4ccccc4C(C(OC)OC)(c4ccccc43)C2C1=O (stereo not drawn) | 6 | 3
Cc1cc(NC(=O)CCN2C(=O)c3ccncc3C2=O)ccc1Br | -3 | -4
COc1ccccc1C1CC(c2cc(F)ccc2O)=NN1 (stereo not drawn) | 40 | -1
Cc1cc(NC(=O)c2cccnc2)ccc1-c1cc2ccccc2oc1=O | 15 | -11
O=C(O)c1ccc(N2N=C(C(F)(F)F)/C(=C/c3ccc(-c4ccccc4[N+](=O)[O-])o3)C2=O)cc1 | 50* | 2
N#C/C(=C\C=C\c1ccco1)c1nc2ccccc2s1 | 76* | -10
O[C@@H]1C[C@H](c2ccc(Cl)cc2)N(CC2CCCCC2)C[C@H]1n1cc(C2CC2)nn1 | -11 | 1
Nc1ncnc(Sc2nc3ccccc3[nH]2)c1[N+](=O)[O-] | 79* | 3
O=C(c1ccccc1)N1CCN(c2ccc([N+](=O)[O-])cc2Cl)CC1 | 4 | -1
Cc1cc(C2C(C#N)=C(N)N(c3ccc(Br)cc3F)C3=C2C(=O)CCC3)c(C)s1 (stereo not drawn) | 30 | 0
Clc1ccc(-c2nc3sc(-c4ccc(Cl)cc4Cl)nc3s2)c(Cl)c1 | 8 | /
Cc1ccc(C)c(C2CC(c3ccc(F)cc3)=NN2C(=O)CN2CCOCC2)c1 (stereo not drawn) | 50* | 2
Cn1c(C2CCN(C(=O)c3ccc(C(F)(F)F)cc3)C2)nc2cccnc21 (stereo not drawn) | 17 | 0
Cc1ccnc(Nc2nc(-c3ccncc3)cs2)c1 | 28 | 3
Cc1ccccc1CNc1ccc2c(c1)OCO2 | 91* | 6
COc1ccc(NCC2CCCCC2)cc1 | 73* | 0
COC(=O)Oc1ccc2c(=O)c(Oc3ccc(C)cc3)coc2c1 | 80* | 16
O=C(NCC(O)c1ccc(C(F)(F)F)cc1)C(=O)Nc1ccc(F)cc1F (stereo not drawn) | -15 | -3

Screens from PubChem.
